By viability is commonly meant a read-out of living cells in per cent, often relative to untreated cells.

Assay [1] addresses Cellular tumor antigen p53 (Homo sapiens) (UniProt P04637). Briefly: Primary qHTS for small molecule compounds that upregulate eGFP-tagged delta133p53alpha (in N-terminal) cells. (AID 2060322).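 For activation: series mostly up to about 56 µM; 0% = DMSO vehicle and 100% = reference activator.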 Note: nearly all actives have a fitted effect of over 75% in size. Note: potency is the fitted concentration of half-maximal effect. The settings on record: NCI-H358 eGFP-delta133p53alpha fluorescence, 24 h; activation: stronger effect = higher value. The method, boiled down: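 NCI-H358 cells pre-induced 24 h with 10 ng/ml doxycycline to express N-terminal eGFP-delta133p53alpha, then dosed 24 h at 37C without doxycycline; fixed, Hoechst-stained, GFP intensity by laser scanning cytometry, normalized to DMSO (0%) and 57.5 uM 5-azacytidine (100%).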

The target in assay [2] is Aldehyde dehydrogenase, mitochondrial (Homo sapiens) (UniProt P05091). Kind of assay: qHTS for Inhibitors of the Aldehyde Dehydrogenase Family (ALDH2) Primary screen (AID 2061308).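 Note: plate controls were vehicle for no effect and reference inhibitor for full effect; nearly all actives have a fitted effect of over 55% in size.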 A general note: qHTS replaces the single test concentration by a dilution series.
Assay [3] concerns the target Retinaldehyde dehydrogenase 3 (Homo sapiens) (UniProt P47895). Kind of assay: qHTS for Inhibitors of the Aldehyde Dehydrogenase Family (ALDH1A3) Primary screen (AID 2061315).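 Note: plate controls were DMSO vehicle for no effect and reference inhibitor for full effect.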
A short description of assay [4]: BET inhibitor-based combinations targeting novel dependencies in MECOM-rearranged (r) AML: SET-2 cell line (AID 2202231).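 For viability: plate controls were DMSO treated cells for no effect and wells without cells for full effect.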 Note: nearly all actives have a fitted effect of over 35% in size. Note: potency is the fitted concentration of half-maximal effect. The following applies: SET-2 AML cells viability, CellTiter-Glo luminescence, 48 h; viability: stronger effect = lower value, concentration not given here. The method, boiled down: (§1)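 A 48 hr incubation preceded viability reading by CellTiter-Glo, with 15 min room-temperature development. Dose series had 11 points; normalization used DMSO and empty wells; AUC was computed and mean-centered per line as Z-AUC.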
On the technique in general: ATP-based viability assays read luminescence as a measure of living cells.

Assay [5] can be described thus: BET inhibitor-based combinations targeting novel dependencies in MECOM-rearranged (r) AML: OCI-AML3 cell line (AID 2202232). Note: potency is the fitted concentration of half-maximal effect; nearly all actives have a fitted effect of over 35% in size. The settings on record: Potency: OCI-AML3 viability. The method, boiled down: as §1
A short description of assay [6]: BET inhibitor-based combinations targeting novel dependencies in MECOM-rearranged (r) AML: MV-4-11 cell line (AID 2202233). Note: nearly all actives have a fitted effect of over 45% in size. Note: potency is the fitted concentration of half-maximal effect. The method, boiled down: (§2)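 Each compound is tested in an 11-point concentration series against 500 seeded cells/well for 48 hr. The luminescent viability signal is normalized to DMSO and blank wells, then reduced to AUC and a cell-line-centred Z-AUC.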

The nature of assay [7]: BET inhibitor-based combinations targeting novel dependencies in MECOM-rearranged (r) AML: HNT-34 cell line (AID 2202234). Note: nearly all actives have a fitted effect of over 35% in size. Note: potency is the fitted concentration of half-maximal effect. In a few lines: as §2
Assay [8] can be described thus: BET inhibitor-based combinations targeting novel dependencies in MECOM-rearranged (r) AML: UCSD-AML1 cell line (AID 2202235). Note: nearly all actives have a fitted effect of over 40% in size. Note: potency is the fitted concentration of half-maximal effect. In a few lines: as §2
Assay [9] has as its target Aldehyde dehydrogenase 1A1 (Homo sapiens) (UniProt P00352). Briefly: qHTS for Inhibitors of the Aldehyde Dehydrogenase Family (ALDH1A1) Confirmatory screens (AID 2061316). Note: nearly all actives have a fitted effect of over 65% in size. Note: potency is the fitted concentration of half-maximal effect.
The nature of assay [10]: BET inhibitor-based combinations targeting novel dependencies in MECOM-rearranged (r) AML: AML-191 cell line (AID 2202236; note: nearly all actives have a fitted effect of over 35% in size; note: potency is the fitted concentration of half-maximal effect). In a few lines: as §1
Assay [11] can be described thus: BET inhibitor-based combinations targeting novel dependencies in MECOM-rearranged (r) AML: AML-194 cell line (AID 2202237; note: nearly all actives have a fitted effect of over 40% in size; note: potency is the fitted concentration of half-maximal effect). In a few lines: as §1

Each structure is given as a SMILES string. Several values for one entry are separate records, joined by “and”; a condition that tells them apart may be missing. Equal values may be shown once. Records with an inconclusive call do not appear. A number with no mark means an inactive call. Activity calls are given as the source filed them. Calls come from the whole dose curve; as a rule, active = well fitted curve in the direction sought with a large enough effect; inconclusive = small, poorly fitted or top-dose-only effect, or another doubt; inactive = no such curve, though single readings can be large; an effect the other way counts as inactive or inconclusive.

Cellular tumor antigen p53 (Homo sapiens), sequence (P04637 whole entry, looked up): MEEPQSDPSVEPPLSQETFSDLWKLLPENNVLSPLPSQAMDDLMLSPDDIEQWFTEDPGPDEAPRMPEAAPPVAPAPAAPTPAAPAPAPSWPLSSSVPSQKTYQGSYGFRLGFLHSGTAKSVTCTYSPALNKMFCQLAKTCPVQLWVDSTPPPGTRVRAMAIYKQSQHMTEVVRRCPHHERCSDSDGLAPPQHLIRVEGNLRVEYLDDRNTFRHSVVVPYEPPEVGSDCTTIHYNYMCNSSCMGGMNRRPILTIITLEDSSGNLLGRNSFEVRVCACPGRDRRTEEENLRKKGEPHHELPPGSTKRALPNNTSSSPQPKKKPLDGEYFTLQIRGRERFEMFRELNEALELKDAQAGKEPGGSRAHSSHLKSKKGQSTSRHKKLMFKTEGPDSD

Turning to `CO[C@H]1C[C@@H]2CC[C@@H](C)[C@@](O)(O2)C(=O)C(=O)N2CCCC[C@H]2C(=O)O[C@H]([C@H](C)C[C@@H]2CC[C@@H](OP(C)(C)=O)[C@H](OC)C2)CC(=O)[C@H](C)/C=C(\C)[C@@H](O)[C@@H](OC)C(=O)[C@H](C)C[C@H](C)/C=C/C=C/C=C/1C`, the activation in [1] was 3%. Further, the Potency result in assay [2] and in assay [3] was “inactive” each time. Also, the Potency was 23.5 µM (active) in [4]; 23.5 µM (active) in assay [5]; 14.8 µM (active) in assay [6]; 1.48 µM (active) in assay [7]; 0.0033 µM (active) in assay [8].
Take `CC(=O)c1c(O)cc(O[C@@H]2O[C@H](CO)[C@@H](O)[C@H](O)[C@H]2O)cc1O`: the activation in assay [1] is -8.04%. Also, the Potency result in assay [2], in assay [3] and in [9] was “inactive” each time.
`Cc1nc(NC(=O)N2CCC[C@H]2C(N)=O)sc1-c1ccnc(C(C)(C)C(F)(F)F)c1`: the activation in [1] is -25%. Moreover, the Potency entry in assay [2] and in assay [3] was “inactive” throughout. In [4], the viability is 89%.
Consider `CC1=C(C(=O)OC2OC(COC3OC(CO)C(O)C(O)C3O)C(O)C(O)C2O)C(C)(C)CCC1` (stereo unspecified), for which the activation in [1] is -14.5%. For the same molecule, the Potency result in assay [2] and in assay [3] was “inactive” in each case.
Consider `Cc1nc(NC(=O)N2CCCC2C(N)=O)sc1-c1ccnc(C(C)(C)C(F)(F)F)c1` (stereo unspecified), for which the activation in assay [1] is -0.893%. Moreover, the Potency entry in assay [2] and in assay [3] was “inactive” each time. Also, the Potency in assay [4] was 20.9 µM (active); in assay [5], 2.63 µM (active); in assay [6], 16.6 µM (active).
In the case of `CC1(C)CNc2cc(NC(=O)c3cccnc3NCc3ccncc3)ccc21`, the activation in assay [1] is -11.7% and 7.64%. The Potency entry in assay [2] and in assay [3] was “inactive” in each case. For the same molecule, the viability in [4] is 63%.
`Clc1cc2c(NC3CCCC3)nnc(-c3ccncc3)c2cc1Cl`: the activation in assay [1] is -9%. The Potency entry in assay [2], in assay [3], in assay [6], in assay [7], in [8] and in assay [10] was “inactive” each time. For the same molecule, the Potency entry in assay [11] was “inactive”. Also, the viability in assay [4] was 112%. In assay [5], the Potency is 0.468 µM (active).
Regarding `CC(C)(C)c1nc(-c2cccc(NS(=O)(=O)c3c(F)cccc3F)c2F)c(-c2ccnc(N)n2)s1`, in assay [1], the Potency is 26.9 µM (active). Also, the Potency entry in assay [2] and in assay [3] was “inactive” throughout. Further, the viability in [4] was 98%.
On to `C#Cc1cccc(Nc2ncnc3cc(OC)c(OCCCCCCC(=O)NO)cc23)c1`, for which the Potency in assay [1] is 8.63 µM (active) and 5.36 µM (active) and 544 nM (active); in assay [4], 1.48 µM (active); in assay [5] it was 1.05 µM (active); in assay [6] it was 0.296 µM (active); in assay [7], 0.934 µM (active); in assay [8] it was 1.18 µM (active). The values for the Potency in [10] and in [11] were 1.05 µM (active) and 2.09 µM (active), respectively. The Potency entry in assay [2] and in [3] was “inactive” in each case.
Regarding `CC(=O)Nc1cccc(-n2c(=O)n(C3CC3)c(=O)c3c(Nc4ccc(I)cc4F)n(C)c(=O)c(C)c32)c1`, the activation in assay [1] is -5.24% and -3.57%. In addition, the Potency entry in assay [2] and in assay [3] was “inactive” each time. The viability in [4] was 89.5%.
Regarding `Nc1ccc(-c2ccc3ncc4ccc(=O)n(-c5cccc(C(F)(F)F)c5)c4c3c2)cn1`, the activation in [1] was 6.6%. Further, the Potency result in assay [2] and in [3] was “inactive” each time. Besides, the Potency in assay [4] was 0.105 µM (active); in assay [5], 0.166 µM (active); in assay [6], 0.0833 µM (active); in assay [7], 0.059 µM (active); in assay [8] it was 0.0263 µM (active); in assay [10], 0.0525 µM (active).
As for `COc1cc2nc(-c3cc(F)ccc3O)nc(N[C@@H]3CNC[C@H]3C(C)(C)O)c2cc1OC`, the Potency in assay [1] is 21.3 µM (active); in assay [4], 6.61 µM (active); in [5], 7.42 µM (active); in [6], 0.0066 µM (active); in assay [7], 4.68 µM (active); in [8], 4.17 µM (active). Besides, the Potency in [10] was 5.25 µM (active). The Potency result in assay [2] and in assay [3] was “inactive” each time.
`C/C(=C\CCC(C)CCO)C(=O)O[C@@H]1[C@@H](O)[C@H](OC2OC=C(C(=O)O)C3CCC(C)(O)C23)O[C@H](CO)[C@H]1O` (stereo partly specified): the activation in assay [1] is 13.4%. The Potency result in [2] and in [3] was “inactive” each time.
Consider `O=C(NOCC1CC1)c1ccc(F)c(F)c1Nc1ccc(I)cc1Cl`, for which the activation in assay [1] was 13% and 35.6% and 22.3%. For the same molecule, the Potency entry in assay [2] and in assay [3] was “inactive” in each case. The Potency was 23.5 µM (active) in assay [4]; 0.296 µM (active) in assay [5]; 7.42 µM (active) in assay [6]; 8.33 µM (active) in assay [7]; 16.6 µM (active) in assay [8]; 11.8 µM (active) in assay [10].
With `C[C@H](O)[C@H](O)[C@H]1CNc2nc(N)[nH]c(=O)c2N1`, the activation in assay [1] is 10.3%. Further, the Potency entry in [2] and in [3] was “inactive” in each case. In addition, the Potency in assay [9] was 12.7 µM (active).
`N#CCNC(=O)c1ccc(-c2ccnc(Nc3ccc(N4CCOCC4)cc3)n2)cc1`: the Potency was 8.49 µM (active) in assay [1]; 4.17 µM (active) in assay [4]; 16.6 µM (active) in assay [5]; 0.833 µM (active) in assay [6]; 2.95 µM (active) in assay [7]; 1.48 µM (active) in assay [8]. Also, the Potency in [10] is 4.68 µM (active); in assay [11] it was 5.25 µM (active). Moreover, the Potency result in assay [2] and in assay [3] was “inactive” throughout.
Regarding `CCOc1cc2ncc(C#N)c(Nc3ccc(F)c(Cl)c3)c2cc1NC(=O)/C=C/CN(C)C`, the Potency was 13.5 µM (active) in assay [1]; 5.9 µM (active) in [4]; 4.17 µM (active) in assay [5]; 0.934 µM (active) in [6]; 0.296 µM (active) in [7]; 1.48 µM (active) in assay [8]. In addition, the Potency in assay [10] is 4.68 µM (active); in assay [11], 5.25 µM (active). The Potency entry in [2] and in assay [3] was “inactive” in each case.
